# Experimental data: the supplement of paper PMC10037445
# The full ranking holds about 2,900 compounds; the median of “NF-kB SEAP reporter activity, fold change vs agonist alone” is about 0.99, and the highest 2% start at about 2.6. This is one part of a sample in which the highest values are shown more often than they occur.
# Key:
# RAW-Dual [1] = assay: NF-kB SEAP reporter activity, fold change vs agonist alone; higher = enhanced NF-kB activity
# Outline: (§1)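 RAW-Dual macrophages (50,000 cells/well in DMEM, 384-well plates) received 50 nL of library stock by pin tool, then a PRR agonist 1 h later, and were kept at 37 °C, 5% CO2. After 20 hours, supernatant was read for IRF by QuantiLuc luminescence and for NF-κB by QuantiBlue absorbance at 620 nm. Reporter activity is fold change over agonist-alone wells. Cytotoxic wells had IncuCyte confluency below 70% of agonist controls in both mask sets.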
# RAW-Dual [2] = assay: NF-kB SEAP reporter activity, fold change vs agonist alone; cytotoxicity flag (confluency mask): not cytotoxic; higher = enhanced NF-kB activity
# Outline: as §1
# RAW-Dual [3] = assay: NF-kB SEAP reporter activity, fold change vs agonist alone; cytotoxicity flag (confluency mask): cytotoxic (confluency <70% of control); higher = enhanced NF-kB activity
# Outline: as §1
# [4] = library stock concentration (final ~1000-fold dilution): 10 mM, cytotoxicity flag (confluency mask): not cytotoxic, agonist: Imiquimod (TLR7) […]
# [5] = library stock concentration (final ~1000-fold dilution): 10 mM, cytotoxicity flag (confluency mask): not cytotoxic, agonist: MPLA (TLR4) […]
# [6] = agonist: ODN 1826 (TLR9) 0.5 ug/mL
# [7] = agonist: Pam2CSK4 (TLR2/6) 0.1 ug/mL
# [8] = agonist: Pam3CSK4 (TLR2/1) 0.1 ug/mL
smiles,measurement,setting,value
COc1ccc(C2OCC3C(c4cc(OC)c(OC)c(OC)c4)OCC23)cc1OC (configuration not stated),NF-kB SEAP reporter activity,RAW-Dual [1]; [4],0.813
same,NF-kB SEAP reporter activity,RAW-Dual [1]; [5],1.03
COc1ccc(C2OCC3C(c4cc(OC)c(OC)c(OC)c4)OCC23)cc1OC (configuration not stated) (library stock concentration (final ~1000-fold dilution): 10 mM),NF-kB SEAP reporter activity,RAW-Dual [2]; agonist: LPS (TLR4) 0.1 ug/mL,1.2
same,NF-kB SEAP reporter activity,RAW-Dual [2]; [6],1
same,NF-kB SEAP reporter activity,RAW-Dual [2]; [7],1.01
same,NF-kB SEAP reporter activity,RAW-Dual [2]; [8],1.71
O=C1c2cccc3c2C(CCC3)CN1C1CN2CCC1CC2 (configuration not stated) (library stock concentration (final ~1000-fold dilution): 10 mM),NF-kB SEAP reporter activity,RAW-Dual [2]; agonist: LPS (TLR4) 0.1 ug/mL,1.5
same,NF-kB SEAP reporter activity,RAW-Dual [2]; [6],0.937
same,NF-kB SEAP reporter activity,RAW-Dual [2]; [7],0.587
same,NF-kB SEAP reporter activity,RAW-Dual [2]; [8],0.339
O=C1c2cccc3c2C(CCC3)CN1C1CN2CCC1CC2 (configuration not stated),NF-kB SEAP reporter activity,RAW-Dual [1]; [4],0.886
same,NF-kB SEAP reporter activity,RAW-Dual [1]; [5],1.17
COc1ccc(-c2nc(N3CCOCC3)c3sc(CN(C)c4ncc(C(=O)NO)cn4)cc3n2)cn1 (library stock concentration (final ~1000-fold dilution): 10 mM),NF-kB SEAP reporter activity,RAW-Dual [3]; agonist: LPS (TLR4) 0.1 ug/mL,4.34
same,NF-kB SEAP reporter activity,RAW-Dual [3]; [6],2.1
same,NF-kB SEAP reporter activity,RAW-Dual [3]; [7],1.3
same,NF-kB SEAP reporter activity,RAW-Dual [3]; [8],1.6
Cc1c(CN2CCN(C(=O)C(C)O)CC2)sc2c(N3CCOCC3)nc(-c3cnc(N)nc3)nc12 (configuration not stated) (library stock concentration (final ~1000-fold dilution): 10 mM),NF-kB SEAP reporter activity,RAW-Dual [2]; agonist: LPS (TLR4) 0.1 ug/mL,1.32
same,NF-kB SEAP reporter activity,RAW-Dual [2]; [6],0.763
same,NF-kB SEAP reporter activity,RAW-Dual [2]; [7],0.412
same,NF-kB SEAP reporter activity,RAW-Dual [2]; [8],0.661
COc1ccc(-c2nc(N3CCOCC3)c3sc(CN(C)c4ncc(C(=O)NO)cn4)cc3n2)cn1,NF-kB SEAP reporter activity,"RAW-Dual [1]; library stock concentration (final ~1000-fold dilution): 10 mM, cytotoxicity flag (confluency mask): cytotoxic (confluency <70% of control), agonist: Imiquimod (TLR7) […]",2.88
same,NF-kB SEAP reporter activity,"RAW-Dual [1]; library stock concentration (final ~1000-fold dilution): 10 mM, cytotoxicity flag (confluency mask): cytotoxic (confluency <70% of control), agonist: MPLA (TLR4) […]",2.66
Cc1c(CN2CCN(C(=O)C(C)O)CC2)sc2c(N3CCOCC3)nc(-c3cnc(N)nc3)nc12 (configuration not stated),NF-kB SEAP reporter activity,RAW-Dual [1]; [4],1
same,NF-kB SEAP reporter activity,RAW-Dual [1]; [5],1.08
COC1(c2sc3c(N4CCOCC4)nc(-c4cnc(N)nc4)nc3c2C)COC1 (library stock concentration (final ~1000-fold dilution): 10 mM),NF-kB SEAP reporter activity,RAW-Dual [2]; agonist: LPS (TLR4) 0.1 ug/mL,1.46
same,NF-kB SEAP reporter activity,RAW-Dual [2]; [6],0.707
same,NF-kB SEAP reporter activity,RAW-Dual [2]; [7],0.459
same,NF-kB SEAP reporter activity,RAW-Dual [2]; [8],0.608
COC1(c2sc3c(N4CCOCC4)nc(-c4cnc(N)nc4)nc3c2C)COC1,NF-kB SEAP reporter activity,RAW-Dual [1]; [4],0.913
same,NF-kB SEAP reporter activity,RAW-Dual [1]; [5],1.05
CC(C)(CNC(=O)c1cccc(-c2noc(C(F)(F)F)n2)c1)c1coc(-c2ccccc2)n1,NF-kB SEAP reporter activity,RAW-Dual [1]; [4],0.959
same,NF-kB SEAP reporter activity,RAW-Dual [1]; [5],1.09
CC(C)(CNC(=O)c1cccc(-c2noc(C(F)(F)F)n2)c1)c1coc(-c2ccccc2)n1 (library stock concentration (final ~1000-fold dilution): 10 mM),NF-kB SEAP reporter activity,RAW-Dual [2]; agonist: LPS (TLR4) 0.1 ug/mL,1.03
same,NF-kB SEAP reporter activity,RAW-Dual [2]; [6],1.03
same,NF-kB SEAP reporter activity,RAW-Dual [2]; [7],0.625
same,NF-kB SEAP reporter activity,RAW-Dual [2]; [8],0.745
Nc1ncn(C2OC(CO)C(O)C2O)c(=O)n1 (configuration not stated),NF-kB SEAP reporter activity,RAW-Dual [1]; [4],2.59
same,NF-kB SEAP reporter activity,RAW-Dual [1]; [5],2.47
Nc1ccn(C2OC(CO)C(O)C2O)c(=O)n1 (configuration not stated),NF-kB SEAP reporter activity,"RAW-Dual [1]; library stock concentration (final ~1000-fold dilution): 10 mM water, cytotoxicity flag (confluency mask): not cytotoxic, agonist: Imiquimod (TLR7) […]",1.46
same,NF-kB SEAP reporter activity,"RAW-Dual [1]; library stock concentration (final ~1000-fold dilution): 10 mM water, cytotoxicity flag (confluency mask): not cytotoxic, agonist: MPLA (TLR4) […]",1.33
Nc1ccn(C2OC(CO)C(O)C2O)c(=O)n1 (configuration not stated) (library stock concentration (final ~1000-fold dilution): 10 mM water),NF-kB SEAP reporter activity,RAW-Dual [2]; agonist: LPS (TLR4) 0.1 ug/mL,1.92
same,NF-kB SEAP reporter activity,RAW-Dual [2]; [6],1.7
same,NF-kB SEAP reporter activity,RAW-Dual [2]; [7],1.85
same,NF-kB SEAP reporter activity,RAW-Dual [2]; [8],1.83
Nc1ncn(C2CC(O)C(CO)O2)c(=O)n1 (configuration not stated),NF-kB SEAP reporter activity,RAW-Dual [1]; [4],1.58
same,NF-kB SEAP reporter activity,RAW-Dual [1]; [5],1.38
Nc1ncn(C2OC(CO)C(O)C2O)c(=O)n1 (configuration not stated) (library stock concentration (final ~1000-fold dilution): 10 mM),NF-kB SEAP reporter activity,RAW-Dual [2]; agonist: LPS (TLR4) 0.1 ug/mL,1.06
same,NF-kB SEAP reporter activity,RAW-Dual [2]; [6],1.91
same,NF-kB SEAP reporter activity,RAW-Dual [2]; [7],0.631
same,NF-kB SEAP reporter activity,RAW-Dual [2]; [8],0.71
Nc1ncn(C2CC(O)C(CO)O2)c(=O)n1 (configuration not stated) (library stock concentration (final ~1000-fold dilution): 10 mM),NF-kB SEAP reporter activity,RAW-Dual [2]; agonist: LPS (TLR4) 0.1 ug/mL,1.55
same,NF-kB SEAP reporter activity,RAW-Dual [2]; [6],1.41
same,NF-kB SEAP reporter activity,RAW-Dual [2]; [7],1.14
same,NF-kB SEAP reporter activity,RAW-Dual [2]; [8],1.26
O=C(O)CC(C(=O)O)N1C(=O)/C(=C2/C(=O)Nc3ccc(Br)cc32)SC1=S (configuration not stated),NF-kB SEAP reporter activity,RAW-Dual [1]; [4],1.33
same,NF-kB SEAP reporter activity,RAW-Dual [1]; [5],1.72
O=C(O)CC(C(=O)O)N1C(=O)/C(=C2/C(=O)Nc3ccc(Br)cc32)SC1=S (configuration not stated) (library stock concentration (final ~1000-fold dilution): 10 mM),NF-kB SEAP reporter activity,RAW-Dual [2]; agonist: LPS (TLR4) 0.1 ug/mL,0.98
same,NF-kB SEAP reporter activity,RAW-Dual [2]; [6],1.56
same,NF-kB SEAP reporter activity,RAW-Dual [2]; [7],1.02
same,NF-kB SEAP reporter activity,RAW-Dual [2]; [8],1.06
COc1ccccc1Oc1c(NS(=O)(=O)c2ccc(C(C)(C)C)cc2)nc(-c2ncccn2)nc1OCCO.O (library stock concentration (final ~1000-fold dilution): 10 mM),NF-kB SEAP reporter activity,RAW-Dual [2]; agonist: LPS (TLR4) 0.1 ug/mL,1.15
same,NF-kB SEAP reporter activity,RAW-Dual [2]; [6],1.01
same,NF-kB SEAP reporter activity,RAW-Dual [2]; [7],1.06
same,NF-kB SEAP reporter activity,RAW-Dual [2]; [8],1.1
COc1ccccc1Oc1c(NS(=O)(=O)c2ccc(C(C)(C)C)cc2)nc(-c2ncccn2)nc1OCCO.O,NF-kB SEAP reporter activity,RAW-Dual [1]; [4],1.02
same,NF-kB SEAP reporter activity,RAW-Dual [1]; [5],1.1
CC(C)OC(=O)CCC/C=C\CC1C(O)CC(O)C1CCC(O)CCc1ccccc1 (configuration not stated) (library stock concentration (final ~1000-fold dilution): 10 mM),NF-kB SEAP reporter activity,RAW-Dual [2]; agonist: LPS (TLR4) 0.1 ug/mL,1.4
same,NF-kB SEAP reporter activity,RAW-Dual [2]; [6],0.911
same,NF-kB SEAP reporter activity,RAW-Dual [2]; [7],1.1
same,NF-kB SEAP reporter activity,RAW-Dual [2]; [8],0.929
CC(C)OC(=O)CCC/C=C\CC1C(O)CC(O)C1CCC(O)CCc1ccccc1 (configuration not stated),NF-kB SEAP reporter activity,RAW-Dual [1]; [5],1.43
COc1cc(OC)c(/C=C2/C(=O)Nc3ccccc32)c(OC)c1,NF-kB SEAP reporter activity,RAW-Dual [1]; [4],1.62
same,NF-kB SEAP reporter activity,RAW-Dual [1]; [5],1.67
COc1cc(OC)c(/C=C2/C(=O)Nc3ccccc32)c(OC)c1 (library stock concentration (final ~1000-fold dilution): 10 mM),NF-kB SEAP reporter activity,RAW-Dual [2]; agonist: LPS (TLR4) 0.1 ug/mL,3.21
same,NF-kB SEAP reporter activity,RAW-Dual [2]; [6],2.56
same,NF-kB SEAP reporter activity,RAW-Dual [2]; [7],1.33
same,NF-kB SEAP reporter activity,RAW-Dual [2]; [8],1.92
